Data on 24 sequences can be found in the supplement of paper PMC11417369.

± gives the standard deviation of the averaged measurements. Whole data set: some 25,000 sequences, median “ln(normalized median fluorescence intensity)” near 8.6, cut for the highest 2% near 10. The sample holds the highest values, similar sequences and a random draw of the others, so the mix is not that of the screen.

The test deals with PfAP2-EXP AP2 domain (GST-tagged). Description: gcPBM binding intensity (ln(normalized median fluorescence intensity)); higher = stronger DNA binding. Put shortly:
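Using an Agilent 4 × 180k array, primer-extended double-stranded 36-bp intergenic genomic probes and negative controls were exposed for 1 h to GST-fused P. falciparum DNA-binding domains expressed in E. coli. Binding was carried out in 1× PBS with 1% milk, 0.2 mg/ml BSA, 0.5% salmon testes DNA and 0.03% Triton X-100, and protein was detected with Alexa488 anti-GST antibody and a 488 nm scan. Binding intensity is the highest Masliner-normalised natural-log median intensity across replicate spots of either probe orientation.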
Consider “AAAAAAAAAAAAAGTACACACATACATATAAATATA [CACACA_site8533]”, for which the “gcPBM binding intensity (ln)” value is 8.48 ± 0.4.

Regarding “TATTTATTCTCCAACACACACACATATATTTATATA [CACACA_site7376]”, the “gcPBM binding intensity (ln)” value is 8.69 ± 0.53.

Turning to “TGCTTATCCATTTCTACACACAAAAAAAAAAAAAAA [CACACA_site37]”, the “gcPBM binding intensity (ln)” value turned out to be 8.28 ± 0.28.

On to “ATAATAATTTAATACATACACACGTATATCTTTTTT [CACACA_site2041]”, for which the “gcPBM binding intensity (ln)” value came out at 8.45 ± 0.4.

Consider “TTTATAAAAATGAACACACACATATAAATATAAATA [CACACA_site7607]”, for which the “gcPBM binding intensity (ln)” value stood at 8.65 ± 0.44.

On to “AATACATACATATATACATGCATACATATAAATATA [TGCATGCA_site674]”, for which the “gcPBM binding intensity (ln)” value turned out to be 8.64 ± 0.35.

As to “TAAAAGAAATATACATGTACATAAATATATATATAT [XGTACX_site1276]”, the “gcPBM binding intensity (ln)” value stood at 9.86 ± 0.2.

Take “TGAATAATATACATACGTACATACATATATATAATA [XGTACX_site1302]”: the “gcPBM binding intensity (ln)” value is 8.32 ± 0.3.

Take “AGAAACCTTGTTAGTTAGCATATATATATATATATA [CACACA_negctrl_site372]”: the “gcPBM binding intensity (ln)” value amounted to 10.2 ± 0.49.

Consider “AAGCATAAAGTATATAGTACATATATATATATATAT [XGTACX_site2945]”, for which the “gcPBM binding intensity (ln)” value came out at 10.2 ± 0.26.

For “CATATTAGGACAAAGTGTACATATATATATATATAT [XGTACX_site1172]”, the “gcPBM binding intensity (ln)” value was 10.3 ± 0.27.

Take “TAACATAGCAATGTTTCACACACAAGAAAAAATACA [CACACA_site8747]”: the “gcPBM binding intensity (ln)” value is 8.84 ± 0.45.

As to “TTTATATGTATTAAGTGTACACATATAATGTATTTT [XGTACX_site16]”, the “gcPBM binding intensity (ln)” value came to 8.71 ± 0.014.

“CATGTTCATCAGAACGCACACATAATGGTTTACTTA [CACACA_site898]”: the “gcPBM binding intensity (ln)” value is 8.47 ± 0.3.

With “TCATATCTTTTGAGCACACATATATATATATAAAGG [CACACA_site3338]”, the “gcPBM binding intensity (ln)” value worked out at 8.71 ± 0.34.

On to “TGTGCACGTTCTGTGACACACATTTAAATGTGCTTA [CACACA_site176]”, for which the “gcPBM binding intensity (ln)” value is 8.62 ± 0.35.

Consider “GTAATTTTATATGGTTGTACATATATATATATATAT [XGTACX_site6659]”, for which the “gcPBM binding intensity (ln)” value is 10.2 ± 0.18.

Turning to “TTTTTTTTTAAAACATAATAAAAAATAAAACAACCT [GTGCAC_negctrl_site92]”, the “gcPBM binding intensity (ln)” value is 8.77 ± 0.28.

Take “TATATATTAGAAGATAGTACATATATATTTATTAAT [XGTACX_site1011]”: the “gcPBM binding intensity (ln)” value amounted to 8.53 ± 0.24.

Turning to “TATTAAATATTGTAATGTACATATATAATATAATAT [XGTACX_site1809]”, the “gcPBM binding intensity (ln)” value worked out at 8.53 ± 0.17.

In the case of “GTTAATATACTTAATACACACACGAATATATATAAA [CACACA_site1181]”, the “gcPBM binding intensity (ln)” value is 8.69 ± 0.35.

For “TTAAAAATAATATTATGTACTAAGAATAAATATATA [XGTACX_site3100]”, the “gcPBM binding intensity (ln)” value worked out at 8.34 ± 0.43.

For the sequence “ATTTTGTTATTATATATATATATATATATATATATA [XGTACX_negctrl_site590]”, the “gcPBM binding intensity (ln)” value is 10.3 ± 0.57.

Regarding “GGATACGCTTTTGTACCACTCCCCCTTTTGGGAATA [CACACA_negctrl_site1363]”, the “gcPBM binding intensity (ln)” value amounted to 8.88 ± 0.33.
